The target in experiment [1] is Alpha-galactosidase (Coffea arabica) (UniProt Q42656). Nature of the experiment: Counterscreen for Glucocerebrosidase Inhibitors: qHTS Assay for Coffee Bean alpha-Galactosidase at pH 4.5 (AID 957).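 Further: series mostly up to about 77 µM; plate controls were enzyme alone for no effect and no enzyme for full effect.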 Put shortly: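 Enzyme is added first (2 nM final), then compounds titrated from 0.7 nM to 77 uM, then 80 uM 4-methylumbelliferyl alpha-D-galactopyranoside; after 20 min at room temperature a pH 10 NaOH/glycine stop precedes fluorescence reading at 365/440 nm.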
Alpha-galactosidase (Coffea arabica), sequence (Q42656 whole entry, looked up): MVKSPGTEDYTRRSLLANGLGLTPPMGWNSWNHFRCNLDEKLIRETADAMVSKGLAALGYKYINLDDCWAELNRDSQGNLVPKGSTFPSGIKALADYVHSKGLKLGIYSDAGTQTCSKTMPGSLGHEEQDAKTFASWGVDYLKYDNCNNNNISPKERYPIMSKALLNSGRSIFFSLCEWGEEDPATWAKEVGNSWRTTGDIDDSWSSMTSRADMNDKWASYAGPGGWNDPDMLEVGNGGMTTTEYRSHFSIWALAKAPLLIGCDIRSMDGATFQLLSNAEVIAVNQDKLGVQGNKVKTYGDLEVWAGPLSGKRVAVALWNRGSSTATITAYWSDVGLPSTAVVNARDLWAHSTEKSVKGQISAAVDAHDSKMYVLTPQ
(In general: Counterscreens check selectivity or assay interference.)

The target is the same in experiment [2]. Nature of the experiment: Counterscreen for Glucocerebrosidase Inhibitors: qHTS Assay for Coffee Bean alpha-Galactosidase at pH 5.9 (AID 998).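 Further: plate controls were uninhibited enzyme for no effect and no-enzyme basal signal for full effect.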 Put shortly: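 In 50 mM citric acid pH 5.9 with 0.005% Tween-20, coffee bean enzyme hydrolyses 80 uM 4-MU alpha-D-galactopyranoside over 20 min at RT. Activity is normalized to controls; AC50 comes from Hill-modelled concentration-response data.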

Experiment [3] in a line: Inducers of the Endoplasmic Reticulum Stress Response (ERSR) in human glioma: Validation (AID 504836). Further: 0% is about no effect. Put shortly:
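Stably transfected U87-MG human glioma cells carrying a GRP78-based luminescent sensor were seeded at 1000 cells/well, pin-dosed with compounds and incubated 16 h. Luciferase reagent was then added, and end-point luminescence was read after 10 min at room temperature.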

The nature of experiment [4]: qHTS for Inhibitors of the Functional Ribonucleoprotein Complex (vRNP) of Lassa (LASV) Arenavirus: LASV Primary Screen - GLuc reporter signal (AID 1347082; calls by dose curve; tested in HEK293 reporter line; further: nearly all actives have a fitted effect of over 60% in size; further: potency means the concentration at half of the fitted maximal effect). (In general: In qHTS, concentration-response curves come from the screen itself.)
A short description of experiment [5]: qHTS for Inhibitors of the Functional Ribonucleoprotein Complex (vRNP) of Lassa (LASV) Arenavirus: Viability assay - alamar blue signal for LASV Primary Screen (AID 1347083; calls by dose curve; tested in HEK293 reporter line; further: nearly all actives have a fitted effect of over 80% in size; further: potency means the concentration at half of the fitted maximal effect).
Experiment [6] is described as follows: qHTS for Inhibitors of the Functional Ribonucleoprotein Complex (vRNP) of Lymphocytic Choriomeningitis Arenaviruses (LCMV): Viability assay - alamar blue signal for LCMV Primary Screen (AID 1347085; calls by dose curve; tested in HEK293 reporter line; further: nearly all actives have a fitted effect of over 80% in size; further: potency means the concentration at half of the fitted maximal effect).
The target in experiment [7] is Nucleoprotein (Lymphocytic choriomeningitis virus (strain Armstrong)) (UniProt P09992). Nature of the experiment: qHTS for Inhibitors of the Functional Ribonucleoprotein Complex (vRNP) of Lymphocytic Choriomeningitis Arenaviruses (LCMV): LCMV Primary Screen - GLuc reporter signal (AID 1347086; calls by dose curve; further: nearly all actives have a fitted effect of over 70% in size; further: potency means the concentration at half of the fitted maximal effect).
Nucleoprotein (Lymphocytic choriomeningitis virus (strain Armstrong)), sequence (P09992 whole entry, looked up): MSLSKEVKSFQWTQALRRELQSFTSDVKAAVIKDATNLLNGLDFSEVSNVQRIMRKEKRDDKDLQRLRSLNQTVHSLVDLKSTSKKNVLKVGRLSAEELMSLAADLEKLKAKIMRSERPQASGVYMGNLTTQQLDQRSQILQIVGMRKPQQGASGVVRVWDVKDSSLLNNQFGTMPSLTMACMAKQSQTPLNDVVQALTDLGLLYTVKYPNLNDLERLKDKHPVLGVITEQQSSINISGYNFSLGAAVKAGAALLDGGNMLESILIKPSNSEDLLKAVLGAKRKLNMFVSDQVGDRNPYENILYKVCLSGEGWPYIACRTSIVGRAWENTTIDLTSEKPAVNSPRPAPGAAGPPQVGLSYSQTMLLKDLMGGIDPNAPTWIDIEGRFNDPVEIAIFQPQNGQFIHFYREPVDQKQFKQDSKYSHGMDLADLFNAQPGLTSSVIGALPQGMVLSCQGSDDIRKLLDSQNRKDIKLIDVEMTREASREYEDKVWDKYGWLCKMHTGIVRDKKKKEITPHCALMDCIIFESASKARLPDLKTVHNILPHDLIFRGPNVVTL
Experiment [8] addresses Bile acid receptor (Homo sapiens) (UniProt Q96RI1). Nature of the experiment: qHTS assay for small molecule agonists of farnesoid X receptor signaling (AID 588527; calls by dose curve;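 further: series mostly up to about 77 µM; 0% = vehicle basal and 100% = reference agonist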). Conditions: HEK293T FXR-UAS-bla, beta-lactamase ratio, 16 h; activation: stronger effect = higher value. An outline of the steps:
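FXR-UAS-bla HEK293T cells (10% dialyzed FBS) preincubated 5-7 h at 37 C, then compounds at up to 92 uM for 16 h at 37 C. CCF4 beta-lactamase read-out after 2 h RT. Normalized to chenodeoxycholic acid (100 uM) and DMSO; Hill fit gave EC50 and efficacy.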

Experiment [9] concerns the target Cytochrome P450 3A4 (Homo sapiens) (UniProt P08684). The experiment is described as follows: qHTS Assay for Inhibitors and Substrates of Cytochrome P450 3A4 (AID 884). Further: series mostly up to about 57 µM; on the % scale 0 is the no-effect control and ±100 the full control effect; nearly all actives have a fitted effect of over 50% in size. An outline of the steps: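 Luminescent readout of luciferin produced by CYP3A4 (20 nM) dealkylation of Luciferin-PPXE, 25 uM (its KM). NADPH-driven reaction ran 60 min at RT after 10 min compound preincubation; data scaled to 57 uM ketoconazole as 100% inhibition.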

The target in experiment [10] is Ubiquitin carboxyl-terminal hydrolase 1 (Homo sapiens) (UniProt O94782). The experiment is described as follows: Inhibitors of USP1/UAF1: Pilot qHTS (AID 504865).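 Further: rhodamine fluorescence freed from ubiquitin-rhodamine substrate followed over time; top concentration of the series differs between compounds; on the % scale 0 is the no-effect control and ±100 the full control effect; nearly all actives have a fitted effect of over 35% in size.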 An outline of the steps:
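USP1/UAF1 complex (1nM) preincubated with compound 15 min at room temperature, then Ub-Rho substrate (150nM final) added. Fluorescence read kinetically at 480/540 nm, 6 reads every 60 seconds. Buffer: 50mM HEPES pH 7.8, 0.5mM EDTA, 0.1 mg/ml BSA, 1mM TCEP, 0.01% Tween-20.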

Experiment [11] deals with DNA dC->dU-editing enzyme APOBEC-3G (Homo sapiens) (UniProt Q9HC16). Nature of the experiment: qHTS for inhibitors of Vif-A3G interactions: Validation (AID 588379). Further: 0% is about no effect. An outline of the steps:
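Yellow fluorescence (Ex 488, Em 500-530) of Vif-coexpressing HeLa A3G-eYFP cells, scanned by Acumen cytometer, reports blocked A3G degradation. Cells plated at 700/well overnight at 37 deg C before compound addition, then a further overnight compound incubation at 37 deg C.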

Experiment [12] addresses Arylsulfatase A (Homo sapiens) (UniProt P15289). The experiment is described as follows: qHTS screen for enhancers of Arylsulfatase A (ASA1): LOPAC Validation Assay (AID 720538). Further: 0% is about no effect. An outline of the steps:
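SV40-transformed skin fibroblasts from an MLD patient (ASA-I179S) were treated with compounds for 48h at 37 degree C, then lysed with 0.5mM pNCS final substrate for 14h at room temperature; NaOH stop, fluorescence read (Ex=525 nm; Em=598 nm).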

Experiment [13] is described as follows: S16 Schwann cell PMP22 intronic element beta-lactamase assay (AID 624044; calls by dose curve; further: potency means the concentration at half of the fitted maximal effect; nearly all actives have a fitted effect of over 15% in size). An outline of the steps: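 Beta-lactamase reporter under a PMP22 intronic regulatory element in stable S16 rat Schwann cells; 24 h compound exposure. 460 nm blue signal normalized between DMSO (0%) and potassium clavulanate, with 535 nm FRET tracking viability; curves classed by r2 and response.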

Each structure is given as a SMILES string. A number with no mark means an inactive call. Inconclusive results are not listed. Calls of active or inactive are those of the source. Unless noted, the call rests on the fitted dose curve; in most records, active means well fitted curve in the direction sought with a large enough effect; inconclusive means small, poorly fitted or top-dose-only effect, or another doubt; inactive means no such curve, though single readings can be large; an effect the other way counts as inactive or inconclusive.

Ubiquitin carboxyl-terminal hydrolase 1 (Homo sapiens), sequence (O94782 whole entry, looked up): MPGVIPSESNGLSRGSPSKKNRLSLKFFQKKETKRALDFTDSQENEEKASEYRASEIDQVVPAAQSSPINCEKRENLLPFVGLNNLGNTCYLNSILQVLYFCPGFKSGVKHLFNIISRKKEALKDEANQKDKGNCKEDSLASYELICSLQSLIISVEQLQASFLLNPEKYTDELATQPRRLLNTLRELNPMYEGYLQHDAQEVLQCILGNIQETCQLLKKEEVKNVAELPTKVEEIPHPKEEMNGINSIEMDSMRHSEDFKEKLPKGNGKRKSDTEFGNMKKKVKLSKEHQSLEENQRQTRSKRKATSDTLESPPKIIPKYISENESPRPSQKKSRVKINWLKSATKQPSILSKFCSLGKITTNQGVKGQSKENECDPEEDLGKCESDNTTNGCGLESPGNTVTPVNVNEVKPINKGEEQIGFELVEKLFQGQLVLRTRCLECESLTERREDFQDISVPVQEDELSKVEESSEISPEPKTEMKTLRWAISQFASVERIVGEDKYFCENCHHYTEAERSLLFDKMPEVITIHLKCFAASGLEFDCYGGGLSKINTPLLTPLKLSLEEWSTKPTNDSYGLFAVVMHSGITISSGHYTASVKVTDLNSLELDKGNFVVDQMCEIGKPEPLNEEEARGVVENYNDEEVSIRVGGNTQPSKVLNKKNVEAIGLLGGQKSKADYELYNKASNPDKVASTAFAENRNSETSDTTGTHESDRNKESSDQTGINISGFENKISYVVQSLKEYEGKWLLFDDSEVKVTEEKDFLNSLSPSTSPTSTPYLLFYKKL
Arylsulfatase A (Homo sapiens), sequence (P15289 whole entry, looked up): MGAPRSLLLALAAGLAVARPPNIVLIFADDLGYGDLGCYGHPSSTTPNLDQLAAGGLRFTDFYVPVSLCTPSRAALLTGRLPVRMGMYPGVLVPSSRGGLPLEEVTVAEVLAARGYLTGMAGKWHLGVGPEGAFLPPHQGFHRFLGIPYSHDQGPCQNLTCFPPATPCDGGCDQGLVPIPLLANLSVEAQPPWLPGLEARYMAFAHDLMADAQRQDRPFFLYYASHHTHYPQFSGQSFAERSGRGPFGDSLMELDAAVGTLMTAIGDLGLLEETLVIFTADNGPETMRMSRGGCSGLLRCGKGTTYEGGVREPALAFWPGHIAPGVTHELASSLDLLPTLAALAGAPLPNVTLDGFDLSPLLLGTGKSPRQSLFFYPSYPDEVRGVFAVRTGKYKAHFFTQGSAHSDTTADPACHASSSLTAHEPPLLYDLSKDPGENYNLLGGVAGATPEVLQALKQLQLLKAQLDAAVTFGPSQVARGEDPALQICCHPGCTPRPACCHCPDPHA
Cytochrome P450 3A4 (Homo sapiens), sequence (P08684 whole entry, looked up): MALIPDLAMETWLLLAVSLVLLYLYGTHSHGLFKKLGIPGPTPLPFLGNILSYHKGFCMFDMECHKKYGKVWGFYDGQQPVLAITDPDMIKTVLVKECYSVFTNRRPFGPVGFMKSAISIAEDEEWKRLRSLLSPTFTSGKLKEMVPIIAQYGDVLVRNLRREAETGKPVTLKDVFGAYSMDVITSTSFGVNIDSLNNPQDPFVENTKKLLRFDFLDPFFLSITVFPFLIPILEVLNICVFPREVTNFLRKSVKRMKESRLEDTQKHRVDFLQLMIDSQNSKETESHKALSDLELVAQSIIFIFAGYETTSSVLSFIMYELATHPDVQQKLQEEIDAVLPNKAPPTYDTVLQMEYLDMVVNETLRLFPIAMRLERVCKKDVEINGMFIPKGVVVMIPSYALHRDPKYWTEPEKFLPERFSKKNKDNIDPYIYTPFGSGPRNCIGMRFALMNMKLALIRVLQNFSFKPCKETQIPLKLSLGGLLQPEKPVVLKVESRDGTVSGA
DNA dC->dU-editing enzyme APOBEC-3G (Homo sapiens), sequence (Q9HC16 whole entry, looked up): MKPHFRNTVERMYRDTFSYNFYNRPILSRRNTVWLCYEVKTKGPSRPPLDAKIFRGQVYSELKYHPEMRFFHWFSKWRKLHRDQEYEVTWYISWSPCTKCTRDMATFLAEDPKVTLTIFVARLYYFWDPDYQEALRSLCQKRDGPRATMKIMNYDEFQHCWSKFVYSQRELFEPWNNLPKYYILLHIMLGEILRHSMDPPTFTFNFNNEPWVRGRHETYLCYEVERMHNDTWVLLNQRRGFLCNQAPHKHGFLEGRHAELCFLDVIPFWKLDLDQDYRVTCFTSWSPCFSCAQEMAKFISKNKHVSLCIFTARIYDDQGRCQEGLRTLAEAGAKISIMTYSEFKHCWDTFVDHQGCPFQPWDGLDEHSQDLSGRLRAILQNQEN
Bile acid receptor (Homo sapiens), sequence (Q96RI1 whole entry, looked up): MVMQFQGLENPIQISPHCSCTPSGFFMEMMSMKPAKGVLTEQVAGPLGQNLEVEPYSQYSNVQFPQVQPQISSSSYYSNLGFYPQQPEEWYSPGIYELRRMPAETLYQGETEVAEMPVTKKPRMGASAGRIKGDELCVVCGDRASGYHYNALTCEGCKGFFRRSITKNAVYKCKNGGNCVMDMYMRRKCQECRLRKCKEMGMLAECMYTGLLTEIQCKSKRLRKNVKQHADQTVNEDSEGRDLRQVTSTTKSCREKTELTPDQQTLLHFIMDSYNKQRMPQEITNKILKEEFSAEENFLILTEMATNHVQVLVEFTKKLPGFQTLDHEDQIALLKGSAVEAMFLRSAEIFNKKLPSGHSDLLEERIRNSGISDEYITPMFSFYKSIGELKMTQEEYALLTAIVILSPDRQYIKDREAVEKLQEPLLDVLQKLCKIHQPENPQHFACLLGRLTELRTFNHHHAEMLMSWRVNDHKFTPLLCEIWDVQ

`CC[C@@H]1Cc2cc(O)ccc2C2=C1c1ccc(O)cc1C[C@H]2CC`: the compound was classed as inactive in experiment [1], in experiment [2] and in experiment [3]. Besides, the Potency entry in [4], in [5], in experiment [6] and in experiment [7] was “inactive” throughout.
As to `CCCCC=O`, in experiment [8], the activation is 1.59%. For the same compound, the Potency entry in experiment [4], in experiment [5], in experiment [6] and in [7] was “inactive” in each case.
In the case of `N=C(N)SCCc1ccc(CCSC(=N)N)cc1`, the compound was called inactive in experiment [2] and in experiment [3]. Besides, the Potency result in [4], in experiment [5], in [6] and in experiment [7] was “inactive” each time.
In the case of `NC(=NCc1ccccc1)NC(=O)c1nc(Cl)c(N)nc1N`, the compound was called inactive in [1], in experiment [2] and in experiment [3]. The Potency entry in [4], in [5], in experiment [6] and in experiment [7] was “inactive” throughout.
For `O=CN1CCCCC1C1CC[C@H]2CCCCN2C1` (stereo partly specified), the Potency entry in experiment [9], in experiment [10], in [11], in experiment [4], in experiment [5] and in experiment [6] was “inactive” in each case. In addition, the Potency result in [7] is “inactive”.
With `Brc1ccc([C@H]2CN3CCSC3=N2)cc1`, the call in experiment [2] and in experiment [3] was inactive. Moreover, the Potency entry in experiment [4], in experiment [5], in [6] and in [7] was “inactive” throughout.
For the compound `CCCn1c(=O)c2[nH]c(-c3ccc(OCC(=O)NCCN)cc3)nc2n(CCC)c1=O`, the compound was classed as inactive in [2] and in experiment [3]. Also, the Potency result in experiment [4], in experiment [5], in experiment [6] and in experiment [7] was “inactive” throughout.
For the compound `CC(=O)O[C@H]1C[C@@H]2CC[C@@H]3[C@H](CC[C@@]4(C)[C@H]3C[C@H]([N+]3(C)CCCCC3)[C@@H]4OC(C)=O)[C@@]2(C)C[C@@H]1[N+]1(C)CCCCC1`, the Potency result in [10], in experiment [12], in [4], in experiment [5], in experiment [6] and in experiment [7] was “inactive” in each case.
Take `CC[C@H]1CN2CCc3cc(OC)c(OC)cc3[C@H]2C[C@@H]1C[C@@H]1NCCc2cc(OC)c(OC)cc21`: the Potency entry in [10] is “inactive”. Further, the Potency is 562 nM (active) in [13]; 385 nM (active) in experiment [4]; 432 nM (active) in experiment [5]; 544 nM (active) in experiment [6]; 432 nM (active) in experiment [7].
